# Assay results reported in ChEMBL document CHEMBL2218924, “A broad activity screen in support of a chemogenomic map for kinase signalling research and drug discovery” (Biochem J, 2013).
# Columns and labels:
# [1] = target: T1, Ephrin type-A receptor 3 (Homo sapiens) (UniProt P29320); conditions: at 10 µM
# T1 sequence (whole entry): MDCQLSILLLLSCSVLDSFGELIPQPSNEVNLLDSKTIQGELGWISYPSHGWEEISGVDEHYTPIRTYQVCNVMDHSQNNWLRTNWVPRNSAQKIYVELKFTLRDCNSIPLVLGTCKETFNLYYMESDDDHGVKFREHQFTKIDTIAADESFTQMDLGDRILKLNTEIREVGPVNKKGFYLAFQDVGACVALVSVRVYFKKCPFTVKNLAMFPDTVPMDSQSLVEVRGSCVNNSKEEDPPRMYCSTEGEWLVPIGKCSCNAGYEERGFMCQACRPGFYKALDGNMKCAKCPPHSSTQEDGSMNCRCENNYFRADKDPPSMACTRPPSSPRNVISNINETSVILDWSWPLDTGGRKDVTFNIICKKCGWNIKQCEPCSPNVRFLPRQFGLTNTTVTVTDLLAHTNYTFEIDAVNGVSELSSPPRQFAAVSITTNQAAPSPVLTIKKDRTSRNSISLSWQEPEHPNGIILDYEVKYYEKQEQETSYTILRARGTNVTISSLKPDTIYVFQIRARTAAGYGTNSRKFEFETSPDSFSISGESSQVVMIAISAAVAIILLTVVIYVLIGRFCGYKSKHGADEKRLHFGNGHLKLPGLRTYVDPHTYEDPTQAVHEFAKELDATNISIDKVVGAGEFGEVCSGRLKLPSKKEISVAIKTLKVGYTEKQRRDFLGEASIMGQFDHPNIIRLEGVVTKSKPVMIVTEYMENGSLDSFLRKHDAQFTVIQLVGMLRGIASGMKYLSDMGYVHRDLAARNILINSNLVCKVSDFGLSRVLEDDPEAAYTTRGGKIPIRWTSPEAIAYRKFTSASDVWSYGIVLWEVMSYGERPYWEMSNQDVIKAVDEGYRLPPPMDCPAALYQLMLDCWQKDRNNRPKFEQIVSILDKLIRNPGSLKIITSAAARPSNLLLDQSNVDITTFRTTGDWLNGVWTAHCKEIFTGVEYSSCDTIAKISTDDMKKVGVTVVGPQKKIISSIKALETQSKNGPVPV
# [2] = target: Ephrin type-A receptor 5 (Homo sapiens) (UniProt P54756); conditions: at 10 µM
# Chain of Ephrin type-A receptor 5 (Homo sapiens) (P54756 whole entry): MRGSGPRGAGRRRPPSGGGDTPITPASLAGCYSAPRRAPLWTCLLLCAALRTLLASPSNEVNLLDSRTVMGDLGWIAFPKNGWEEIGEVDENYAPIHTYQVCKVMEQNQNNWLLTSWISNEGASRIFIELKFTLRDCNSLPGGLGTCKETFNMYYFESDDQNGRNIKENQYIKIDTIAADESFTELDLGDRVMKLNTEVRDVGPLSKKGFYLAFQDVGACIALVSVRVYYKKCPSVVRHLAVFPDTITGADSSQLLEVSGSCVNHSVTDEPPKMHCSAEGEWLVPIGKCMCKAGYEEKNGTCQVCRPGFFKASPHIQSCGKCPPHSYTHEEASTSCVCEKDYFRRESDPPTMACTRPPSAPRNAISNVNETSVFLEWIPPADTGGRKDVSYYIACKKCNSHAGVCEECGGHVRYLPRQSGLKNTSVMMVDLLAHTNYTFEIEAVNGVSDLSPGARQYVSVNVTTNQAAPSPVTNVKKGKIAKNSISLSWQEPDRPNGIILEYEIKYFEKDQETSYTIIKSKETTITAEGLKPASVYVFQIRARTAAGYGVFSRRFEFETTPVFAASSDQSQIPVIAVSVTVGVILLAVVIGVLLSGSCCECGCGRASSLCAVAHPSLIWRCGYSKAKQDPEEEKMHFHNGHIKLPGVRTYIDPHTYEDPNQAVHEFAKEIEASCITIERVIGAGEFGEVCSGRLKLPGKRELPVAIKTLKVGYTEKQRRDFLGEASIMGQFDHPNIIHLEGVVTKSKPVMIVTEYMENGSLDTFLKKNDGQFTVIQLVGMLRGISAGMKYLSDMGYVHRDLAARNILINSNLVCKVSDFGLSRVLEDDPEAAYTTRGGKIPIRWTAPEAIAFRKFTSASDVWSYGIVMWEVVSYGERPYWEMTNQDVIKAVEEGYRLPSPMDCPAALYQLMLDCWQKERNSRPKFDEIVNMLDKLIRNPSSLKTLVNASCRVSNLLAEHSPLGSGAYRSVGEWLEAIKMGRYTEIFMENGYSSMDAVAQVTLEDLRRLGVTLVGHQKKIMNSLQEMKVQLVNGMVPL
# [3] = target: Ephrin type-A receptor 7 (Homo sapiens) (UniProt Q15375); conditions: at 1 µM
# Chain of Ephrin type-A receptor 7 (Homo sapiens) (Q15375 28-998 limits assumed): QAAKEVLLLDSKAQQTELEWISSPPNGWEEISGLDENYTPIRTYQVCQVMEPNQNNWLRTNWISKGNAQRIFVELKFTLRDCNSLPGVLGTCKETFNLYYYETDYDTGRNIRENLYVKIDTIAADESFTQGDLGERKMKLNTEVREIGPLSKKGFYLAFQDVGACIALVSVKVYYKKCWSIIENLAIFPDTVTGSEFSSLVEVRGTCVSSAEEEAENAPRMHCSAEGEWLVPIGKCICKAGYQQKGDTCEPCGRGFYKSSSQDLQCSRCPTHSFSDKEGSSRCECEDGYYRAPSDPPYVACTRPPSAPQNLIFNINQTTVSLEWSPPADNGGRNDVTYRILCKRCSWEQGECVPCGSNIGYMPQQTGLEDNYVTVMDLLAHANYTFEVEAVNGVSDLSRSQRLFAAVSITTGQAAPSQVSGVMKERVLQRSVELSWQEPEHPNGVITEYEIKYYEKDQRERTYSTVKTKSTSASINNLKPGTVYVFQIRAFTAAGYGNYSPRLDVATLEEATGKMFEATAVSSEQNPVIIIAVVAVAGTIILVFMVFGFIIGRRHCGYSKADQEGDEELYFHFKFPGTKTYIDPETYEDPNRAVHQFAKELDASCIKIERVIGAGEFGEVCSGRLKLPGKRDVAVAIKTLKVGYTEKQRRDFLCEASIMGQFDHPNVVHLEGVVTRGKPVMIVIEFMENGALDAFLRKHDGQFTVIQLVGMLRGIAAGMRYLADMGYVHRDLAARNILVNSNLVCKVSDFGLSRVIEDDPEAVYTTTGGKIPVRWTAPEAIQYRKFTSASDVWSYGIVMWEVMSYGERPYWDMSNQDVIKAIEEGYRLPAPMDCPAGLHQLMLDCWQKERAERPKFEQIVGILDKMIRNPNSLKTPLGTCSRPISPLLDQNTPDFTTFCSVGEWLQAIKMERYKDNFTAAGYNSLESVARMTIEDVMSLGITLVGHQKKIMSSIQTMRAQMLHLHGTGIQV
# [4] = target: Ephrin type-A receptor 7 (Homo sapiens) (UniProt Q15375); conditions: at 10 µM
# [5] = target: T2, Ephrin type-A receptor 8 (Homo sapiens) (UniProt P29322); conditions: at 1 µM
# T2 sequence (whole entry): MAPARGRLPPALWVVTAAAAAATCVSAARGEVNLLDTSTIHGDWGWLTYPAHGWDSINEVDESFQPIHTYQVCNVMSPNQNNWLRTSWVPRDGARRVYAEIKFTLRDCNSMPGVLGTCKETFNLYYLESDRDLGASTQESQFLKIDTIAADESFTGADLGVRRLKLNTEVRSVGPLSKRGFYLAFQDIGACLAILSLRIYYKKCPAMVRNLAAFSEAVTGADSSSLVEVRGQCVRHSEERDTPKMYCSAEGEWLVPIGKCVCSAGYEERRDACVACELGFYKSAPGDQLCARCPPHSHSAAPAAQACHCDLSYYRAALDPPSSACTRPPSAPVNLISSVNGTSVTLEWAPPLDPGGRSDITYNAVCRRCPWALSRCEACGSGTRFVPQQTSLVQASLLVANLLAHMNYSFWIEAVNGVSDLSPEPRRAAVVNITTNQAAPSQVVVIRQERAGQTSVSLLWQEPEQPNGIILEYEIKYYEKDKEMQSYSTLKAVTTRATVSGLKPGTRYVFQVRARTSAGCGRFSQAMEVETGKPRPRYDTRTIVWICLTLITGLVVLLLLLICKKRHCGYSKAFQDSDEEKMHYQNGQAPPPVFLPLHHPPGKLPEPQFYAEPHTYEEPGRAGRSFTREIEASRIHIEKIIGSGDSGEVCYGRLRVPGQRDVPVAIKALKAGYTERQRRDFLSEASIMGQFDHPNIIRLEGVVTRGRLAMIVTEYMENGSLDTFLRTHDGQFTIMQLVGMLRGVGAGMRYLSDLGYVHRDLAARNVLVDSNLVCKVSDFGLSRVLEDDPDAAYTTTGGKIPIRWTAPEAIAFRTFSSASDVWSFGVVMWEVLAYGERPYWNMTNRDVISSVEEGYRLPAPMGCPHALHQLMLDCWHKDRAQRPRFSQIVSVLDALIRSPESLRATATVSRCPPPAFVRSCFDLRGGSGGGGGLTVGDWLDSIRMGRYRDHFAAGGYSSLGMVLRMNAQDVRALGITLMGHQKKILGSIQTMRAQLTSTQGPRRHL
# [6] = target: T2, Ephrin type-A receptor 8 (Homo sapiens); conditions: at 10 µM
# [7] = target: T3, Ephrin type-B receptor 1 (Homo sapiens) (UniProt P54762); conditions: at 1 µM
# T3 sequence (whole entry): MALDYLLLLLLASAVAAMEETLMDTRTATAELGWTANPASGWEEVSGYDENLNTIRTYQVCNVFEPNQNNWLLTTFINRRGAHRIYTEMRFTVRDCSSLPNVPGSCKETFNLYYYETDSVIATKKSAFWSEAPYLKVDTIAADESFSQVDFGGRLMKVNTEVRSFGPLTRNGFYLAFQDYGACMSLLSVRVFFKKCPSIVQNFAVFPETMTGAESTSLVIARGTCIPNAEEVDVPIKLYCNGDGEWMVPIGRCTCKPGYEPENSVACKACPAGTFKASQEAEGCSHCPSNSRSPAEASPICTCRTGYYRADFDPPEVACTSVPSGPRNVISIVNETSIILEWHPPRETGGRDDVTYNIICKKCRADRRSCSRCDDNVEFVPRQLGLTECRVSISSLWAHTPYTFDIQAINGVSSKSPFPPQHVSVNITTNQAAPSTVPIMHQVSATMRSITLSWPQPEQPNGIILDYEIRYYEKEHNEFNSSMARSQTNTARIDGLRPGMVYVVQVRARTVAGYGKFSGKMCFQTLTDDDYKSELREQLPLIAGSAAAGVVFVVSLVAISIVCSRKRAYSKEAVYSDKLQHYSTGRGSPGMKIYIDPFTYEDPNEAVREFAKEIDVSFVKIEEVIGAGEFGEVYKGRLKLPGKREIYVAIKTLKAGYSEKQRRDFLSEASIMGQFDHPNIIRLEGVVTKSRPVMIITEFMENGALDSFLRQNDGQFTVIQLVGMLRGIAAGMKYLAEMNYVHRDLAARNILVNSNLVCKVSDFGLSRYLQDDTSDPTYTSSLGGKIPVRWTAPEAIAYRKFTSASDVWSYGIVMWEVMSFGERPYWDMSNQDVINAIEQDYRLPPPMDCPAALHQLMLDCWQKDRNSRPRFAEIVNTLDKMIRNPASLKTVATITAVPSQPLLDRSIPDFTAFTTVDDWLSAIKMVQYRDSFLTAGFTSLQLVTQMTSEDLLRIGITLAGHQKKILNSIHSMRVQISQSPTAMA
# [8] = target: T3, Ephrin type-B receptor 1 (Homo sapiens); conditions: at 10 µM
# [9] = target: T4, Ephrin type-B receptor 2 (Homo sapiens) (UniProt P29323); conditions: at 1 µM
# T4 sequence (whole entry): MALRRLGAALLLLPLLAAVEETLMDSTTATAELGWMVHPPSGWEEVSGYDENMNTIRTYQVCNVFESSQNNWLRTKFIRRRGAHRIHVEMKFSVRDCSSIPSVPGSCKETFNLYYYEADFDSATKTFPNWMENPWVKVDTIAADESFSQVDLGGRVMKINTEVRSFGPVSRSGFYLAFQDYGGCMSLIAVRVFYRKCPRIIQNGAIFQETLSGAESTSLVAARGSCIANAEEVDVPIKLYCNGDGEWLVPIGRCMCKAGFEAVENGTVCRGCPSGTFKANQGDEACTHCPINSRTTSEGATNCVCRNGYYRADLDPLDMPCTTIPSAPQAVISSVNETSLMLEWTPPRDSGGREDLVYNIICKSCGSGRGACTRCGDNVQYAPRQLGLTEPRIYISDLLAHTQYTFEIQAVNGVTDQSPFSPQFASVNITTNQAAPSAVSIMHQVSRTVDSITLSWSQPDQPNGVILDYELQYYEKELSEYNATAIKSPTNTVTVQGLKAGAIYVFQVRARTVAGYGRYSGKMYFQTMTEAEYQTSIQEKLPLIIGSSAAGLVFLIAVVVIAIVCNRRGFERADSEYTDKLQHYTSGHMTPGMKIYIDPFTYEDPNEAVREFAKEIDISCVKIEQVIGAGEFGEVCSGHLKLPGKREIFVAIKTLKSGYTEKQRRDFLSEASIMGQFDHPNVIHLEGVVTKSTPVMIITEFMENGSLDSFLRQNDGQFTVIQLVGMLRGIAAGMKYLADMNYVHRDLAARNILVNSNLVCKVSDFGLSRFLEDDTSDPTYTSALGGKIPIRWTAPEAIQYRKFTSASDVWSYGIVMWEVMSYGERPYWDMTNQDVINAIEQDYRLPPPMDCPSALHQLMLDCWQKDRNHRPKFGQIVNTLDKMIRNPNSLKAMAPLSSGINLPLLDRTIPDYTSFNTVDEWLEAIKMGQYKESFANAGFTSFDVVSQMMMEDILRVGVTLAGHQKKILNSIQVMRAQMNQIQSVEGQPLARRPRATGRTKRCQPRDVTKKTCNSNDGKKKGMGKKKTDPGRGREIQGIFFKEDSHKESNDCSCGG
# [10] = target: T5, Ephrin type-B receptor 4 (Homo sapiens) (UniProt P54760); conditions: at 1 µM
# T5 sequence (whole entry): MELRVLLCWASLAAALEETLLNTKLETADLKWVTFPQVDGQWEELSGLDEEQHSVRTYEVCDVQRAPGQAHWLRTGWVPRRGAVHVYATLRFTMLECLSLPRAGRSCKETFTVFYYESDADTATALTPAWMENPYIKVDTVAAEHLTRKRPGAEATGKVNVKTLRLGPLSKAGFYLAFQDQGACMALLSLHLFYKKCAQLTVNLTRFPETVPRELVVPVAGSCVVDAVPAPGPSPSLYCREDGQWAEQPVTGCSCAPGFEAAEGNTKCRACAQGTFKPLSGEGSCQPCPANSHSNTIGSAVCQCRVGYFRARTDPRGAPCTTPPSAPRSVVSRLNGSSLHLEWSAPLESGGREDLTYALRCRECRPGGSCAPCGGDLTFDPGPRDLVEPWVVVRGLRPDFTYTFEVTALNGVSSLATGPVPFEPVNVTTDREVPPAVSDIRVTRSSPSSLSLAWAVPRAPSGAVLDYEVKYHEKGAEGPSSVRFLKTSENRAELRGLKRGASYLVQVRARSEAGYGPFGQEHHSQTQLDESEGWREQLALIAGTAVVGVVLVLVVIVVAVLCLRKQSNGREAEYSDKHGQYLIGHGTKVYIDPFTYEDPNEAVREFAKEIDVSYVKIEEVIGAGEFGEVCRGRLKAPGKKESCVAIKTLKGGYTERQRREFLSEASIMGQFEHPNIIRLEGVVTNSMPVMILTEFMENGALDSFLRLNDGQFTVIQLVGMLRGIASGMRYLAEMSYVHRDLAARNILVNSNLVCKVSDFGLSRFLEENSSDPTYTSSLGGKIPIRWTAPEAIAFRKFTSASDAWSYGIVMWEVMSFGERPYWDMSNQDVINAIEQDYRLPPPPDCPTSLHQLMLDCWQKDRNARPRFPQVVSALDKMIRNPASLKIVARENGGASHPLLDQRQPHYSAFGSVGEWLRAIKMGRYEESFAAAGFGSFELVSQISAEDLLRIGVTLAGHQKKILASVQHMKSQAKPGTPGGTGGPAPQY
# [11] = target: Receptor tyrosine-protein kinase erbB-4 (Homo sapiens) (UniProt Q15303); conditions: at 1 µM
# Chain of Receptor tyrosine-protein kinase erbB-4 (Homo sapiens) (Q15303 whole entry): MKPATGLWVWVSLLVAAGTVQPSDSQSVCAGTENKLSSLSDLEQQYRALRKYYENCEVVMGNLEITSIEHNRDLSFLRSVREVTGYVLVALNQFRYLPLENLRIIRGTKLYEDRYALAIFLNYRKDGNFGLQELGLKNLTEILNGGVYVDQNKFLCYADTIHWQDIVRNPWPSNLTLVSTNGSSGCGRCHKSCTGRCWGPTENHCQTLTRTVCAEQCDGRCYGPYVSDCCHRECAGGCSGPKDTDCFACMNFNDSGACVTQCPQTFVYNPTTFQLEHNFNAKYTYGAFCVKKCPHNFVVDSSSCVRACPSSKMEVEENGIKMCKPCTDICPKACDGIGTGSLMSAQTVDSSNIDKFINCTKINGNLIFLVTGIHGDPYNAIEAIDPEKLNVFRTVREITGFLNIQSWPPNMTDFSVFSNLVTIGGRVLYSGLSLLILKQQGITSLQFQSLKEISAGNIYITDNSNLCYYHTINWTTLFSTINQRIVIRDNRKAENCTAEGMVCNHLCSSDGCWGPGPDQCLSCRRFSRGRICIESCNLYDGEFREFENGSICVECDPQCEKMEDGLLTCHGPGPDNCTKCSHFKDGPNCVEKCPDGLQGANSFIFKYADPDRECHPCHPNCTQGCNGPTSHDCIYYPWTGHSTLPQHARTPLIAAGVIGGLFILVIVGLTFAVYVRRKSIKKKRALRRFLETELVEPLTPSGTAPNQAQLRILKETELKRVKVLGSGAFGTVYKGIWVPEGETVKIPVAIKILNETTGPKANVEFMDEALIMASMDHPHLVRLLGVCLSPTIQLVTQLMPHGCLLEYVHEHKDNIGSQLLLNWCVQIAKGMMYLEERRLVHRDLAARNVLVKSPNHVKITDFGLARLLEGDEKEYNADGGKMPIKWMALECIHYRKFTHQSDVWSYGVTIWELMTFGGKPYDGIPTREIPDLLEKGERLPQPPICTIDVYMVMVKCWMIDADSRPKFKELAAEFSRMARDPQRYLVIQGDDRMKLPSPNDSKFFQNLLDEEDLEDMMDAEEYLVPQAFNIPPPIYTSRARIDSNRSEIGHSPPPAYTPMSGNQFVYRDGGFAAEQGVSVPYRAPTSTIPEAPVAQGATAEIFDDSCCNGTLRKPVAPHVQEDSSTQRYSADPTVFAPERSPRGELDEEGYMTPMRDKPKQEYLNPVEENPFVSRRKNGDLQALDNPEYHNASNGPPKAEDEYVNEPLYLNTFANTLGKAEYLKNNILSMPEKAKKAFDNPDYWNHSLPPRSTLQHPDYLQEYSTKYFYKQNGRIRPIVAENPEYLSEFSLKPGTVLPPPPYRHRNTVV
# [12] = target: Receptor tyrosine-protein kinase erbB-4 (Homo sapiens) (UniProt Q15303); conditions: at 10 µM
# [13] = target: Focal adhesion kinase 1 (Homo sapiens) (UniProt Q05397); conditions: at 1 µM
# Chain of Focal adhesion kinase 1 (Homo sapiens) (Q05397 2-1052 limits assumed): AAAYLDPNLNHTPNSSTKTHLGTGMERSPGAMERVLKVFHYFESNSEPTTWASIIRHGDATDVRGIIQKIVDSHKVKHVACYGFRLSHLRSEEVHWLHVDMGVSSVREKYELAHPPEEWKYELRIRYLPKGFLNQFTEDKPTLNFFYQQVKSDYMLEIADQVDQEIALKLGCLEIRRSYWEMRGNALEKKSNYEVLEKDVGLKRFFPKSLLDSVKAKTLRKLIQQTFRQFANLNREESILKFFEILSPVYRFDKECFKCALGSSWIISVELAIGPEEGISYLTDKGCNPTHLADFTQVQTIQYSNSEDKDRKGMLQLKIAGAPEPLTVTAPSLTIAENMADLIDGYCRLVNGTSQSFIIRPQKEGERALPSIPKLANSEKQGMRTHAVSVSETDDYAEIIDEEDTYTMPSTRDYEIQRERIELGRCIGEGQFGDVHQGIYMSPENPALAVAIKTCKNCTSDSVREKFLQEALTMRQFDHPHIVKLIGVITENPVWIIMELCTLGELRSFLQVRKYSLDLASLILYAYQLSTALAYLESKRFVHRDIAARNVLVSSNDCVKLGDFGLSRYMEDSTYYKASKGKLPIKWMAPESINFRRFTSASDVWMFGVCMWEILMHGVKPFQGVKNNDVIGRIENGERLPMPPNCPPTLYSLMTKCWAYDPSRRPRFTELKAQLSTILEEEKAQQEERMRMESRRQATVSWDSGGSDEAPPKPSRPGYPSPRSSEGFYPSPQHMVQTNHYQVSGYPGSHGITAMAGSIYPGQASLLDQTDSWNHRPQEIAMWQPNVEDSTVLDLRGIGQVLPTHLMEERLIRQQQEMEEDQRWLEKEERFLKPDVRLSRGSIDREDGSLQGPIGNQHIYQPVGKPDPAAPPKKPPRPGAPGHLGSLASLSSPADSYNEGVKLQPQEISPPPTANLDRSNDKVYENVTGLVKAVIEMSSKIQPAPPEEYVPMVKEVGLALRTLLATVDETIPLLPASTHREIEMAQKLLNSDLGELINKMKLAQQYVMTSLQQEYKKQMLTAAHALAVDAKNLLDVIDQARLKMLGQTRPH
# [14] = target: Ephrin type-A receptor 5 (Homo sapiens) (UniProt P54756); conditions: at 1 µM
# [15] = target: T5, Ephrin type-B receptor 4 (Homo sapiens); conditions: at 10 µM
SMILES,residual activity [1],residual activity [2],residual activity [3],residual activity [4],residual activity [5],residual activity [6],residual activity [7],residual activity [8],residual activity [9],residual activity [10],residual activity [11],residual activity [12],residual activity [13],residual activity [14],residual activity [15]
O=c1cc(N2CCNCC2)oc2c(-c3ccccc3)cccc12,77%,103%,98%,88%,102%,100%,100%,105%,103%,97%,95%,73%,105%,–,–
COc1ccc(-c2cnc3c(-c4ccsc4)cnn3c2)cc1,87%,–,95%,95%,98%,99%,–,–,–,123%,–,–,141%,95%,122%
